The source made the active and inactive calls. How the source made its calls: active means hit-call score of the fitted dose curve at least 0.9, where 1 is the maximum; inactive means score below 0.9.

Drawing on PubChem BioAssay (EPA / NIEHS), this text covers outcome and AC50 for four molecules.

Common to all, as to conditions: mRNA level, 48 h; actives raise or lower the signal
Read-out in test [1]: Bcl-2 (BAD) gene, BAD (gene 572)
In words: LTEA_HepaRG_BAD: Life Technologies and Expression Analysis (LTEA) Assay for Bcl-2 (BAD) gene using HepaRG (AID 2283469). The procedure, abridged:
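Activity values reflect up- or down-regulation of BAD mRNA in human HepaRG hepatic cells treated 48 h in serum-free medium, with eight-point half-log dosing capped at 100 uM and 0.5% DMSO vehicle.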

Read-out in test [2]: Bcl-2 (BAX) gene, BAX (gene 581)
In words: LTEA_HepaRG_BAX: Life Technologies and Expression Analysis (LTEA) Assay for Bcl-2 (BAX) gene using HepaRG (AID 2283470). The procedure, abridged:
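Cells were thawed, plated for 48 h, moved to serum-free induction medium and dosed for 48 h (highest concentration 100 uM, half-log steps, 0.5% DMSO). Total RNA was then analysed for BAX expression by qRT-PCR.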

Read-out in test [3]: adenosine kinase (ADK) gene, ADK (gene 132)
In words: LTEA_HepaRG_ADK: Life Technologies and Expression Analysis (LTEA) Assay for adenosine kinase (ADK) gene using HepaRG (AID 2283471). The procedure, abridged:
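ADK expression quantified by qRT-PCR, normalised to three housekeeping genes, after 48 h exposure of HepaRG cells to eight concentrations (top 100 uM, half-log steps, duplicate, 0.5% DMSO). Up- or down-regulation fitted relative to vehicle.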

Read-out in test [4]: Alpha-fetoprotein (AFP) gene, AFP (gene 174)
The test is described as follows: LTEA_HepaRG_AFP: Life Technologies and Expression Analysis (LTEA) Assay for Alpha-fetoprotein (AFP) gene using HepaRG (AID 2283472). The procedure, abridged:
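Chemicals were tested on differentiated HepaRG cells for 48 hours at eight concentrations up to 100 uM, with 0.5% DMSO as vehicle. AFP expression was then quantified by qRT-PCR and analyzed for gain or loss relative to DMSO.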

Read-out in test [5]: Apolipoprotein A-V (APOA5) gene, APOA5 (gene 116519)
The test is described as follows: LTEA_HepaRG_APOA5: Life Technologies and Expression Analysis (LTEA) Assay for Apolipoprotein A-V (APOA5) gene using HepaRG (AID 2283474). The procedure, abridged:
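HepaRG, 48 h chemical exposure in serum-free induction medium, 8-pt half-log series (top 100 uM), 0.5% DMSO vehicle, duplicates. Readout: APOA5 mRNA by qRT-PCR, housekeeping-normalized; bidirectional fit vs DMSO baseline.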

Read-out in test [6]: Apoptosis regulator Bcl-2 (Homo sapiens) (UniProt P10415)
In words: LTEA_HepaRG_BCL2: Life Technologies and Expression Analysis (LTEA) Assay for Bcl-2 gene using HepaRG (AID 2283475). The procedure, abridged:
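Plated human HepaRG cells are exposed to test chemicals for 48 h across eight concentrations from 100 uM downward in half-log steps (0.5% DMSO). BCL2 expression is then measured by qRT-PCR with housekeeping normalisation and fitted bidirectionally against vehicle.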

Read-out in test [7]: Bcl-2 (BID) gene, BID (gene 637)
In words: LTEA_HepaRG_BID: Life Technologies and Expression Analysis (LTEA) Assay for Bcl-2 (BID) gene using HepaRG (AID 2283476). The procedure, abridged:
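Cells are plated, cultured 48 h, switched to serum-free induction medium, then dosed 48 h (100 uM top, half-log steps, 0.5% DMSO). RNA is isolated and BID expression read by qRT-PCR.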

Read-out in test [8]: Caspase-3 (Homo sapiens) (UniProt P42574)
In words: LTEA_HepaRG_CASP3: Life Technologies and Expression Analysis (LTEA) Assay for cysteine-aspartic acid protease (CASP3) using HepaRG (AID 2283477). The procedure, abridged:
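HepaRG, 48 h exposure, 8 conc. (top 100 uM, half-log steps, duplicate), 0.5% DMSO vehicle; qRT-PCR of CASP3 transcript, housekeeping-normalised (ACTB/GAPDH/POLR2A); bidirectional curve fit vs DMSO baseline.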

Read-out in test [9]: Cytochrome P450 (CYP24A1), CYP24A1 (gene 1591)
The test is described as follows: LTEA_HepaRG_CYP24A1: Life Technologies and Expression Analysis (LTEA) Assay for Cytochrome P450 (CYP24A1) using HepaRG (AID 2283478). The procedure, abridged: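 qRT-PCR read-out: CYP24A1 transcript levels normalized to three housekeeping genes, bidirectional curve fits against 0.5% DMSO baseline. Human HepaRG cells treated 48 h with chemicals at eight concentrations from 100 uM in half-log steps.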

Read-out in test [10]: Cytochrome P450 (CYP1A2), CYP1A2 (gene 1544)
In words: LTEA_HepaRG_CYP1A2: Life Technologies and Expression Analysis (LTEA) Assay for Cytochrome P450 (CYP1A2) using HepaRG (AID 2283479). The procedure, abridged: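 HepaRG, 48 h exposure, top 100 uM, half-log 8-pt, 0.5% DMSO vehicle, duplicates. Readout: TaqMan qRT-PCR of CYP1A2 mRNA, housekeeping-normalized (ACTB/GAPDH/POLR2A). Gain/loss fit relative to DMSO baseline.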

Read-out in test [11]: Cytochrome P450 (CYP2B6), CYP2B6 (gene 1555)
In words: LTEA_HepaRG_CYP2B6: Life Technologies and Expression Analysis (LTEA) Assay for Cytochrome P450 (CYP2B6) using HepaRG (AID 2283481). The procedure, abridged:
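Read-out is CYP2B6 mRNA by TaqMan qRT-PCR, normalized to three housekeeping genes and fitted bidirectionally against 0.5% DMSO baseline. Human HepaRG cells received test chemicals for 48 h, top concentration 100 uM, half-log dilutions.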

Read-out in test [12]: CYP2C8 (gene 1558)
The test is described as follows: LTEA_HepaRG_CYP2C8: Life Technologies and Expression Analysis (LTEA) Assay for CYP2C8 using HepaRG (AID 2283483). The procedure, abridged: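 This is a transcriptional endpoint in HepaRG cultures: 48 h exposure, highest concentration 100 uM. CYP2C8 mRNA is quantified by TaqMan qRT-PCR.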

Read-out in test [13]: CYP2C9 (gene 1559)
The test is described as follows: LTEA_HepaRG_CYP2C9: Life Technologies and Expression Analysis (LTEA) Assay for CYP2C9 using HepaRG (AID 2283484). The procedure, abridged: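 Eight-point concentration-response (highest 100 uM, half-log dilutions) in HepaRG cells for 48 h; CYP2C9 expression by qRT-PCR normalized to ACTB, GAPDH, POLR2A. Bidirectional fit, DMSO baseline.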

Read-out in test [14]: CYP2E1 (gene 1571)
In words: LTEA_HepaRG_CYP2E1: Life Technologies and Expression Analysis (LTEA) Assay for CYP2E1 using HepaRG (AID 2283485). The procedure, abridged:
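Readout is qRT-PCR of CYP2E1 mRNA, normalized to three housekeeping genes and fitted bidirectionally against 0.5% DMSO. HepaRG cells were dosed 48 h at eight concentrations, highest 100 uM with half-log dilutions.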

Read-out in test [15]: CYP4A11 (gene 1579)
In words: LTEA_HepaRG_CYP4A11: Life Technologies and Expression Analysis (LTEA) Assay for CYP4A11 using HepaRG (AID 2283486). The procedure, abridged:
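CYP4A11 transcript levels were quantified by TaqMan qRT-PCR after HepaRG human liver cells were treated for 48 hours with test chemicals (top 100 uM, half-log dilutions, 0.5% DMSO). Gain or loss of signal was fitted relative to DMSO.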

Read-out in test [16]: DNA damage-inducible transcript 3 (DDIT3), DDIT3 (gene 1649)
The test is described as follows: LTEA_HepaRG_DDIT3: Life Technologies and Expression Analysis (LTEA) Assay for DNA damage-inducible transcript 3 (DDIT3) using HepaRG (AID 2283488). The procedure, abridged: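 Cells are human HepaRG liver cells treated for 48 h with eight half-log concentrations up to 100 uM in 0.5% DMSO. Transcript levels come from qRT-PCR normalized to three housekeeping genes, with activity fitted in both directions relative to vehicle.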

Read-out in test [17]: Cytochrome P450 2C19 (Homo sapiens) (UniProt P33261)
In words: LTEA_HepaRG_CYP2C19: Life Technologies and Expression Analysis (LTEA) Assay for CYP2C19 using HepaRG (AID 2283482). The procedure, abridged:
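HepaRG, 48 h chemical exposure, 8-pt half-log series from 100 uM in 0.5% DMSO, duplicates. Readout: CYP2C19 mRNA by TaqMan qRT-PCR, housekeeping-normalized. Bidirectional fit vs DMSO baseline; phenobarbital 1mM as induction control.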

Read-out in test [18]: Cytochrome P450 3A4 (Homo sapiens) (UniProt P08684)
In words: LTEA_HepaRG_CYP3A4: Life Technologies and Expression Analysis (LTEA) Assay for CYP3A4 using HepaRG (AID 2283487). The procedure, abridged:
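Differentiated HepaRG cells, plated 48 h, then dosed 48 h in serum-free induction medium with 0.5% DMSO, 8 half-log concentrations up to 100 uM, duplicate. CYP3A4 mRNA by qRT-PCR, normalized to ACTB/GAPDH/POLR2A; bidirectional fit versus DMSO.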

Cytochrome P450 2C19 (Homo sapiens), sequence (P33261 whole entry, looked up): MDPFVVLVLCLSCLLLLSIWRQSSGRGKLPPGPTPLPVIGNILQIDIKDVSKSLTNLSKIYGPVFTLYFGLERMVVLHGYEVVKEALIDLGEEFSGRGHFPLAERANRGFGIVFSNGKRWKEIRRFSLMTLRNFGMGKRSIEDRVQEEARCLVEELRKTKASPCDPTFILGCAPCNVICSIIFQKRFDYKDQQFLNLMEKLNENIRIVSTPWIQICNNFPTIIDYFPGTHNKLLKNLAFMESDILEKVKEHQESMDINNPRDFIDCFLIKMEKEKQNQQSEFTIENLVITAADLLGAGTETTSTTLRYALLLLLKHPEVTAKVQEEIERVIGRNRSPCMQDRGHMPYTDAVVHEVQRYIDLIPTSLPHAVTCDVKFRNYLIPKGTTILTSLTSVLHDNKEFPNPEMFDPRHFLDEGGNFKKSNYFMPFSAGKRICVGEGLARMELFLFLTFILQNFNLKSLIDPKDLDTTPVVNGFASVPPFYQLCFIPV
Cytochrome P450 3A4 (Homo sapiens), sequence (P08684 whole entry, looked up): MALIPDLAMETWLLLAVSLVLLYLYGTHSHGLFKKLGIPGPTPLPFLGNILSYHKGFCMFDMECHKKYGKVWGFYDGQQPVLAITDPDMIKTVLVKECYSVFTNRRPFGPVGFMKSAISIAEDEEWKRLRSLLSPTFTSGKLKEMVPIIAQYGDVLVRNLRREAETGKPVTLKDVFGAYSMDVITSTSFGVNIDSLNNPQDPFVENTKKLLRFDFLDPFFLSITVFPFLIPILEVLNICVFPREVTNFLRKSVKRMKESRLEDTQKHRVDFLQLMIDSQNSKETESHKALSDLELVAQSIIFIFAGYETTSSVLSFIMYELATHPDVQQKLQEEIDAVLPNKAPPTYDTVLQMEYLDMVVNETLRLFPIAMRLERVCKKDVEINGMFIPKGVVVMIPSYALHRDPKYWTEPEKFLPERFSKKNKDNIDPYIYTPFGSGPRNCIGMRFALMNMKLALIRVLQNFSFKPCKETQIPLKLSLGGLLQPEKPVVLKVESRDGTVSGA
Apoptosis regulator Bcl-2 (Homo sapiens), sequence (P10415 whole entry, looked up): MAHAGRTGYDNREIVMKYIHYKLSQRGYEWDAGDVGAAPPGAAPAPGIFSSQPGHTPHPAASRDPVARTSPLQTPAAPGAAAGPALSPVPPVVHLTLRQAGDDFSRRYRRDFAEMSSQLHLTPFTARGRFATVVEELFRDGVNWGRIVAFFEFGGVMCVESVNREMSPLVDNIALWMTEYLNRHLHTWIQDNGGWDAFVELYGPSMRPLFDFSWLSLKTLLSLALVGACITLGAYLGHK
Caspase-3 (Homo sapiens), sequence (P42574 whole entry, looked up): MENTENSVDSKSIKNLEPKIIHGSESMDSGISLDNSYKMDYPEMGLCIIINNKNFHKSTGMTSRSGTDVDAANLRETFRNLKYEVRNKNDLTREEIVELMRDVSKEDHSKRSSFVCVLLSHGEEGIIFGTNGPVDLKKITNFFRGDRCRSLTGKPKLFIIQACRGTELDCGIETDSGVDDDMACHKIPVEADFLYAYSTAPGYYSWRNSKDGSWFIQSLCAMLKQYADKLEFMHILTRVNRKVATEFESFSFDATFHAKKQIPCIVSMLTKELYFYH

For `CCOC(=O)C(C)(C)Oc1ccc(Cl)cc1`, the molecule was called inactive in test [1], in [2], in test [3], in test [4], in test [5] and in test [6]. The molecule was called inactive in test [7], in test [8], in test [9], in [10], in test [11] and in test [12]. For the same molecule, the call in [13], in [14] and in test [16] was inactive. Besides, the AC50 in test [15] was 27.6 µM (active).
As for `CC1=C(/C=C/C(C)=C/C=C/C(C)=C/CO)C(C)(C)CCC1`, the molecule was called inactive in test [1], in [2], in [3], in test [4], in test [6] and in test [7]. The result in test [8], in test [9], in test [10], in test [13] and in [16] was inactive. In addition, the half-maximal activity concentration (AC50) in [5] is 52.2 µM (active); in [17], 43.5 µM (active); in test [12] it was 52.2 µM (active); in test [14] it was 52.2 µM (active); in [15], 15.5 µM (active); in test [18], 23.6 µM (active).
Consider `CNC(=O)[C@H]1O[C@@H](n2cnc3c(NCc4cc(Cl)ccc4OCc4cc(C)no4)ncnc32)[C@H](O)[C@@H]1N`, for which the molecule was called inactive in test [1], in test [2], in [3], in [4], in test [5] and in test [6]. The molecule was called inactive in [7], in test [8], in [9], in test [10], in [17] and in [12]. For the same molecule, the call in test [13], in test [14], in test [15], in test [18] and in [16] was inactive.
For `Cc1ccc2ncccc2c1`, the molecule was classed as inactive in test [1], in test [2], in [3], in test [4], in [5] and in [6]. The molecule was classed as inactive in test [7], in [8], in test [9], in [10], in [17] and in [12]. Moreover, the outcome in test [13], in [14], in test [15], in test [18] and in test [16] was inactive. Also, in test [11], the AC50 is 13.2 µM (active).

As a reminder, the AC50 is the concentration at which the activity in the assay is half-maximal.
